Test results: PubChem BioAssay
“And” between values parts separate entries of the source, which are not always exact repeats. Equal entries are not always repeated. The source made the active and inactive calls.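 Rule for the calls, unless noted: active = thallium flux through the channel raised or lowered by more than 3 SD from vehicle-only wells, actives on both sides; inactive = the rest.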

Experiments:
[1] = hESC survival regulators, cell-based (AID 493140; call rule not given here;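 note: cells exposed to compounds for four days before counting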); conditions: human embryonic stem cell survival screen; stronger effect = higher value
[2] = Cy5 fluorescence interference with SSB-bound oligo, artefact control for HCV NS3 helicase inhibitor project, biochemical, NIH Clinical Collection, E. coli SSB (AID 743268; call rule not given here)
[3] = system: Hepatitis C virus NS3 helicase; assay: HCV NS3 helicase inhibitors, primary screen, biochemical, fluorescence polarization, NIH Clinical Collection (AID 743270; call rule not given here); conditions: NS3 helicase binding to Cy5-dT15 DNA, stronger effect = higher value, concentration not given here
[4] = target: Single-stranded DNA-binding protein (Escherichia coli (strain K12)) (UniProt P0AGE0); assay: E. coli SSB displacement from DNA, counter-screen for HCV NS3 helicase inhibitor project, biochemical, fluorescence polarization, NIH Clinical Collection (AID 743271; in the data active = inhibition above about 28%); conditions: stronger effect = higher value, concentration not given here
[5] = fluorescence interference in NS3h assay format, artefact control for HCV NS3 helicase inhibitor project, biochemical, NIH Clinical Collection (AID 743272; call rule not given here;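 note: HCV NS3 helicase with a Cy5 labelled single stranded DNA probe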); conditions: fluorescence interference counterscreen, stronger effect = lower value
[6] = target: 6-phosphogluconate dehydrogenase, decarboxylating (Homo sapiens) (UniProt P52209); assay: 6PGD enzyme inhibitors, primary screen, biochemical, human, recombinant enzyme, NADPH absorbance (AID 1159550;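 active = at least 20% inhibition of 6-phosphogluconate dehydrogenase activity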); conditions: recombinant 6PGD, NADPH absorbance 341 nm; at 10 µM; stronger effect = higher value
Chain of 6-phosphogluconate dehydrogenase, decarboxylating (Homo sapiens) (P52209 whole entry, looked up): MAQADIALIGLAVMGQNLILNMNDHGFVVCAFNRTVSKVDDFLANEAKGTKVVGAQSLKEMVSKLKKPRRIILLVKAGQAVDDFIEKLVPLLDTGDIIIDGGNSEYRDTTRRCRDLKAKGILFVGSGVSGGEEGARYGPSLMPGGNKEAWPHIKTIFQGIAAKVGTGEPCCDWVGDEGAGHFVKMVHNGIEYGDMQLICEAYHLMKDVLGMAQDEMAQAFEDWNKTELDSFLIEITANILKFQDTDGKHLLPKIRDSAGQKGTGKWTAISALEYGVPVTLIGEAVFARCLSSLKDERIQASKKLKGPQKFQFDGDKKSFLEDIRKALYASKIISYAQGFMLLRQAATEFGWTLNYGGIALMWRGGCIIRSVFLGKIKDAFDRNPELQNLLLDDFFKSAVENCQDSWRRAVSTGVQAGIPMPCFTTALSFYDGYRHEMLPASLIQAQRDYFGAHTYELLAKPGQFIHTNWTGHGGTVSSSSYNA

[7] = survival rescue of mitochondrial mutant cells in low glucose, primary screen, MELAS cybrids, Rieske KO mouse fibroblasts, CellTiter-Glo (AID 1508586;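 active = mean z-score across replicates of 1.96 or higher in either the MELAS or the Rieske mutant cell line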;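 note: z relative to plate mean and SD of compound and empty wells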)
[8] = target: NAD(+) hydrolase SARM1 (Homo sapiens) (UniProt Q6SZW1); assay: SARM1 TIR NADase inhibitors, cell lysate, NAD-Glo luminescence (AID 1508614;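 active = compound whose remaining NAD level is above about 45 nM, limit read from the data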;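 note: higher remaining NAD means stronger inhibition of SARM1 NADase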); conditions: SAM-TIR HEK293T lysate NADase, at 1 µM, stronger effect = higher value
Chain of NAD(+) hydrolase SARM1 (Homo sapiens) (Q6SZW1 whole entry, looked up, the tested form may be a part): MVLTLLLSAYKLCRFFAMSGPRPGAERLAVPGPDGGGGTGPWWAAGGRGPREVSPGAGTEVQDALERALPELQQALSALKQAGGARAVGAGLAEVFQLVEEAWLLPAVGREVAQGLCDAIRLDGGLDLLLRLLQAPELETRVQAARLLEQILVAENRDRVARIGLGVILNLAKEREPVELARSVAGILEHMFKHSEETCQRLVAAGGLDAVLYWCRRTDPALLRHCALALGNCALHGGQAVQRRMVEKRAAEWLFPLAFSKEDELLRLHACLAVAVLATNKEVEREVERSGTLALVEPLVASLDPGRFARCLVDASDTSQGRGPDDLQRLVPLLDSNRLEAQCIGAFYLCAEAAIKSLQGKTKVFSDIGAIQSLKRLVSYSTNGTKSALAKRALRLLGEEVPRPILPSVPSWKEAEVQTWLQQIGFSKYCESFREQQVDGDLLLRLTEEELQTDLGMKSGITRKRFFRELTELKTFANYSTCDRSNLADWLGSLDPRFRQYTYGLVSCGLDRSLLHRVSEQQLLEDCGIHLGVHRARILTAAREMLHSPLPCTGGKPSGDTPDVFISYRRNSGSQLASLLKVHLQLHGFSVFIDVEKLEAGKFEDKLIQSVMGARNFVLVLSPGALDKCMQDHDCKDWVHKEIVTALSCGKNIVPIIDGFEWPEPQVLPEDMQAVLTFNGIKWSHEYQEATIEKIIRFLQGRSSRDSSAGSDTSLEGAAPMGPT

[9] = target: Mitogen-activated protein kinase 7 (Homo sapiens) (UniProt Q13164); assay: ERK5 transactivation activators in reporter cells, primary screen, cell-based, HTS (AID 1508626;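 active = luciferase signal above three times the same-plate solvent-only control wells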;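 note: luciferase driven by Gal4-ERK5 fusion binding five Gal4 sites before minimal TATA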); conditions: HeLa Gal4-ERK5 transactivation, 18 h, at 5 µM, stronger effect = higher value
Chain of Mitogen-activated protein kinase 7 (Homo sapiens) (Q13164 whole entry, looked up, the tested form may be a part): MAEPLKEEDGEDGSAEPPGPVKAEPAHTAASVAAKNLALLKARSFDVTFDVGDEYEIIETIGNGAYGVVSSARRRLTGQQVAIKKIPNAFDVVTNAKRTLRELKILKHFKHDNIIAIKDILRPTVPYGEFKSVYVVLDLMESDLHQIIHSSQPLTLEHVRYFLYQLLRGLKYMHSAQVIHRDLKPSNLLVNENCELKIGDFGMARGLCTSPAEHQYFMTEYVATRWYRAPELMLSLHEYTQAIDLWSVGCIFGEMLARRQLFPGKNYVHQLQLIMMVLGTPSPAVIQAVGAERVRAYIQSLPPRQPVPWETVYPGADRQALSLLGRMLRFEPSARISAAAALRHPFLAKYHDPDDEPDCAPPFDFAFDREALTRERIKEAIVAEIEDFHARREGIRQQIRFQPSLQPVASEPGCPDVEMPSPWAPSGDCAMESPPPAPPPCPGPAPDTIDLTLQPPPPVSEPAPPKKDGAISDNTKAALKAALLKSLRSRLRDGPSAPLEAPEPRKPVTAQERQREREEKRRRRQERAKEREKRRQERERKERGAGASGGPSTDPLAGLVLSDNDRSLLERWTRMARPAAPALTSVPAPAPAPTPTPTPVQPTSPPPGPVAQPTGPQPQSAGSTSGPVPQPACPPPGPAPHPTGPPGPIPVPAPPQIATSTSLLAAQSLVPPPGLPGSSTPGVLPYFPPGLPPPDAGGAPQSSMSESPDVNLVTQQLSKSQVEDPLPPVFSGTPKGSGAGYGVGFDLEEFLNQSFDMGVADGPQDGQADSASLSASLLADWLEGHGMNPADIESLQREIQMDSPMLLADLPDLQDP

[10] = viability rescue of complex I mutant cybrids, primary screen, cell-based, galactose medium, ATP luminescence (AID 1645843;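 active = z-score of at least 1.8 in each of two replicates, scored against plate mean and spread of sample wells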;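 note: positive z means more ATP and so rescue of galactose-driven cybrid death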); conditions: complex I mutant cybrid cells, 72 h, stronger effect = higher value
[11] = system: F380Y; assay: modulators of BK channel variants, profiling panel, selectivity assay, cell-based, U2OS BacMam, thallium flux, beta subunits (AID 1259406); conditions: at 30 µM;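 note: initial slope of Thallos dye fluorescence rise after thallium is added; log ratio against the mean of 0.3% DMSO vehicle wells on the same plate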
[12] = system: F380Y/beta2Delta; assay: as above; conditions: at 30 µM
[13] = target: Calcium-activated potassium channel subunit alpha-1 (Homo sapiens) + Leucine-rich repeat-containing protein 26 (Homo sapiens) (UniProt Q12791+Q2I0M4); assay: as above; conditions: F380Y/Slo1WT/gamma1, at 30 µM
Chain of Calcium-activated potassium channel subunit alpha-1 (Homo sapiens) + Leucine-rich repeat-containing protein 26 (Homo sapiens) (Q2I0M4 whole entry, looked up, one chain of several): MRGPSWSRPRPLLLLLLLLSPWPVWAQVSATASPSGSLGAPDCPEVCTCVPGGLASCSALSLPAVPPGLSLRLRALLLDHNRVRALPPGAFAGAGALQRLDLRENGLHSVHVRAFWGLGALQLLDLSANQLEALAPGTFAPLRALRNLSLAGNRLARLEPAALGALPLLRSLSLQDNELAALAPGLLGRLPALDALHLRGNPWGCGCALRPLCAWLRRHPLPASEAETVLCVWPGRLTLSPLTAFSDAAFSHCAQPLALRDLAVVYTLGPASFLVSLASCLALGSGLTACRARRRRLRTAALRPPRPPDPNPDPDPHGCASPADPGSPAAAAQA

[14] = system: R275C; assay: as above; conditions: at 30 µM
[15] = system: R275C/beta1; assay: as above; conditions: at 30 µM
[16] = system: R275C/beta2Delta; assay: as above; conditions: at 30 µM
[17] = differential killing of epithelial or mesenchymal cells, primary screen, imaging, PC-3E GFP, TEM4-18 mCherry, co-culture (AID 1345086;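 active = compounds killing one labelled cell type while sparing the other, by normalised counts and ratio limits, not self-fluorescent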;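 for all read-outs here: cells exposed to compound for 72 h before imaging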;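 for red/green cell ratio (normalised): normalised mesenchymal count divided by normalised epithelial count so high means epithelial killing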); conditions: imaging cell counts, at 1 µM; for red/green cell ratio (normalised): actives lie on both sides, counts scaled to control wells, 1 = unselective
[18] = liver-stage malaria parasite growth inhibition, primary screen, cell-based, HepG2, luciferase luminescence, HepG2 viability (AID 624349; in the data active = parasite load remaining mostly below about 12%, no sharp cut-off; inactive = mostly above about 10%;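 note: 100% = mean of DMSO negative control wells on the same plate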); conditions: P. berghei liver stage in HepG2, luciferase luminescence, concentration not given here; parasite load remaining: stronger effect = lower value; viability: measured here: HepG2 viability without parasites
[19] = sensitizers of A549 cells to miR-34 induction, primary screen, imaging, A549 dox-inducible miR-34, nuclei and caspase counts (AID 1347080;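 active = compounds whose cell count with miR-34 switched on is under 0.7 times the count with it off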); conditions: A549 miR-34 inducible, Hoechst nuclei count, 48 h
[20] = MELAS cybrid survival, CellTiter-Glo 48 h, stronger effect = higher value
[21] = Rieske KO mouse fibroblast survival, CellTiter-Glo 72 h
[22] = measured here: epithelial PC-3E GFP cell survival
[23] = measured here: mesenchymal TEM4-18 mCherry cell survival
[24] = stronger effect = lower value, cell number ratio, induced over uninduced
[25] = measured here: relative caspase fold change +Dox/-Dox
[26] = measured here: total cells with miR-34 induction, stronger effect = lower value
[27] = measured here: total cells without miR-34 induction

With `C[C@]12CC[C@@H]3c4ccc(O)cc4CC[C@H]3[C@@H]1CC[C@@H]2O` the survival [1] was 11.2 (inactive), the fluorescence ratio [2] was 1 (inactive) and the inhibition [3] was 2.77% (inactive). For the same molecule, the inhibition [4] was -0.87% (inactive), the fluorescence ratio [5] was 0.97 (inactive) and the inhibition [6] was -7.69% (inactive). For the same molecule, the z-score [7, 20] was 1.01 (inactive) and 0.292 (inactive), the z-score [7, 21] was -0.193 and 1.1 and the remaining NAD [8] was 10 nM (inactive). For the same molecule, the luciferase signal [9] was 184 AU (inactive), the z-score [10] was 0.115 (inactive) and -0.055 (inactive) and the log fold change Tl+ flux [11] was 0.0249 (inactive). For the same molecule, the log fold change Tl+ flux [12] was -0.0581 (inactive), the log fold change Tl+ flux [13] was 0.072 (inactive) and the log fold change Tl+ flux [14] was 0.021 (inactive). For the same molecule, the log fold change Tl+ flux [15] was 0.0222 (inactive) and the log fold change Tl+ flux [16] was -0.0294 (inactive).
With `O=C(O)[C@H](O)[C@@](O)(Cc1ccc(O)cc1)C(=O)O` the inhibition [6] was 12.5% (inactive), the red/green cell ratio (normalised) [17] was 1.3 (inactive) and the normalised cell number [17, 22] was 0.73. It also gave a normalised cell number [17, 23] of 0.94.
For `CC1(C)S[C@@H]2[C@H](NC(=O)[C@H](N)c3ccc(O)cc3)C(=O)N2[C@H]1C(=O)O`, the survival [1] was 6.33 (inactive), the parasite load remaining [18] was 78% (inactive) and 120% (inactive) and 88.8% (inactive) and the viability [18] was 117% and 121% and 76%. The fluorescence ratio [2] was 1.01 (inactive), the inhibition [3] was -4.09% (inactive) and the inhibition [4] was 7.91% (inactive). The fluorescence ratio [5] was 1 (inactive), the inhibition [6] was 8.62% (inactive) and the fold change [19, 24] was 0.943 (inactive) and 0.821 (inactive). The fold change [19, 25] was 1.29 and 1.62, the cell count [19, 26] was 10300 and 8970 and the cell count [19, 27] was 10900. For the same molecule, the z-score [7, 20] was 0.664 (inactive), the z-score [7, 21] was 0.115 and the remaining NAD [8] was 10 nM (inactive). The luciferase signal [9] was 56 AU (inactive), the z-score [10] was 0.84 (inactive) and the log fold change Tl+ flux [11] was -0.0516 (inactive). The log fold change Tl+ flux [12] was -0.0816 (active), the log fold change Tl+ flux [13] was 0.0259 (inactive) and the log fold change Tl+ flux [14] was 0.00882 (inactive). For the same molecule, the log fold change Tl+ flux [15] was 0.0045 (inactive) and the log fold change Tl+ flux [16] was -0.0233 (inactive).
For `CC(=O)O[C@]1(C(C)=O)CC[C@H]2[C@@H]3C[C@H](C)C4=CC(=O)CC[C@]4(C)[C@H]3CC[C@@]21C`, the parasite load remaining [18] was 22.6% (inactive), the viability [18] was 77.3% and the fluorescence ratio [2] was 0.99 (inactive). The inhibition [3] was -0.45% (inactive), the inhibition [4] was -0.48% (inactive) and the fluorescence ratio [5] was 0.97 (inactive). The inhibition [6] was 2.85% (inactive), the fold change [19, 24] was 0.928 (inactive) and the fold change [19, 25] was 1.75. For the same molecule, the cell count [19, 26] was 7550, the cell count [19, 27] was 8130 and the remaining NAD [8] was 10 nM (inactive). The luciferase signal [9] was 68 AU (inactive), the z-score [10] was -1.19 (inactive) and the log fold change Tl+ flux [11] was -0.0294 (inactive). For the same molecule, the log fold change Tl+ flux [12] was -0.0667 (inactive), the log fold change Tl+ flux [13] was -0.0359 (inactive) and the log fold change Tl+ flux [14] was -0.0267 (inactive). For the same molecule, the log fold change Tl+ flux [15] was 0.0157 (inactive) and the log fold change Tl+ flux [16] was 0.0115 (inactive).
In the case of `CC[C@H](C)C(=O)O[C@H]1CCC=C2C=C[C@H](C)[C@H](CC[C@@H]3C[C@@H](O)CC(=O)O3)[C@H]21`, the parasite load remaining [18] is reported as 95.7% (inactive) and 85.1% (inactive), the viability [18] is reported as 67.9% and 134% and the fluorescence ratio [2] is reported as 0.91 (inactive). The inhibition [3] was 0.66% (inactive), the inhibition [4] was 1.97% (inactive) and the fluorescence ratio [5] was 0.89 (inactive). For the same molecule, the inhibition [6] was -1.06% (inactive), the fold change [19, 24] was 0.923 (inactive) and 1.16 (inactive) and 1.1 (inactive) and the fold change [19, 25] was 1.44 and 0.292 and 0.944. For the same molecule, the cell count [19, 26] was 2090 and 1930 and 4610, the cell count [19, 27] was 2270 and 1660 and 4180 and the z-score [7, 20] was 0.801 (inactive) and -1.19 (inactive). The z-score [7, 21] was 0.000262 and -0.468, the remaining NAD [8] was 10 nM (inactive) and the luciferase signal [9] was 24 AU (inactive). For the same molecule, the z-score [10] was -0.615 (inactive) and -0.575 (inactive) and 0.1 (inactive).
With `CCCCC(=O)O[C@H]1CC[C@H]2[C@@H]3CCc4cc(O)ccc4[C@H]3CC[C@]12C` the parasite load remaining [18] was 36.5% (inactive), the viability [18] was 98.1% and the fluorescence ratio [2] was 1.02 (inactive). For the same molecule, the inhibition [3] was 3.18% (inactive), the inhibition [4] was 4.1% (inactive) and the fluorescence ratio [5] was 0.91 (inactive). The inhibition [6] was 6.29% (inactive), the fold change [19, 24] was 1 (inactive) and the fold change [19, 25] was 2.83. The cell count [19, 26] was 6120, the cell count [19, 27] was 6090 and the z-score [7, 20] was -1.02 (inactive). For the same molecule, the z-score [7, 21] was -0.171, the remaining NAD [8] was 10 nM (inactive) and the luciferase signal [9] was 84 AU (inactive). For the same molecule, the z-score [10] was -1.51 (inactive), the log fold change Tl+ flux [11] was 0.0324 (inactive) and the log fold change Tl+ flux [12] was 0.0462 (inactive). The log fold change Tl+ flux [13] was 0.00253 (inactive), the log fold change Tl+ flux [14] was 0.0329 (inactive) and the log fold change Tl+ flux [15] was 0.0221 (inactive). For the same molecule, the log fold change Tl+ flux [16] was -0.00327 (inactive).
In the case of `CN(C)CCC(c1ccc(Cl)cc1)c1ccccn1` (stereo not drawn), the survival [1] is reported as 24.1 (inactive), the fluorescence ratio [2] is reported as 1.05 (inactive) and the inhibition [3] is reported as -1.98% (inactive). The inhibition [4] was -3.95% (inactive), the fluorescence ratio [5] was 1.02 (inactive) and the inhibition [6] was 14.7% (inactive). For the same molecule, the red/green cell ratio (normalised) [17] was 1.02 (inactive), the normalised cell number [17, 22] was 0.91 and the normalised cell number [17, 23] was 0.93. For the same molecule, the z-score [7, 20] was -0.0722 (inactive) and 0.91 (inactive) and 0.217 (inactive), the z-score [7, 21] was 0.675 and 0.216 and -0.121 and the remaining NAD [8] was 10 nM (inactive). The log fold change Tl+ flux [11] was 0.0819 (inactive), the log fold change Tl+ flux [12] was 0.0184 (inactive) and the log fold change Tl+ flux [13] was -0.0284 (inactive). For the same molecule, the log fold change Tl+ flux [14] was -0.059 (inactive), the log fold change Tl+ flux [15] was 0.0906 (active) and the log fold change Tl+ flux [16] was 0.0118 (inactive).
In the case of `CCCC1O[C@@H]2C[C@H]3[C@@H]4CCC5=CC(=O)C=C[C@]5(C)[C@H]4[C@@H](O)C[C@]3(C)[C@]2(C(=O)CO)O1` (stereo partly drawn), the survival [1] is reported as 0.833 (inactive), the parasite load remaining [18] is reported as 14% (inactive) and 67.2% (inactive) and 78.7% (inactive) and the viability [18] is reported as 116% and 115% and 75.3%. The fluorescence ratio [2] was 1.05 (inactive), the inhibition [3] was -1.36% (inactive) and the inhibition [4] was 1.05% (inactive). For the same molecule, the fluorescence ratio [5] was 0.99 (inactive), the inhibition [6] was -12.1% (inactive) and the z-score [7, 20] was -0.382 (inactive). The z-score [7, 21] was -0.0716, the remaining NAD [8] was 10 nM (inactive) and the luciferase signal [9] was 96 AU (inactive). For the same molecule, the log fold change Tl+ flux [11] was 0.198 (active), the log fold change Tl+ flux [12] was 0.159 (active) and the log fold change Tl+ flux [13] was 0.0553 (inactive). The log fold change Tl+ flux [14] was 0.0776 (inactive), the log fold change Tl+ flux [15] was 0.133 (active) and the log fold change Tl+ flux [16] was 0.115 (active).
